Here are results for seven compounds from PubChem BioAssay (NCATS).

Assay [1] has as its target Thyrotropin receptor (Homo sapiens) (UniProt P16473). The assay can be described thus: qHTS Assay for Antagonists of the Thyroid Stimulating Hormone Receptor (AID 488980). Also: series mostly up to about 58 µM; 0% is about no effect. Summed up:
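Inhibition of cAMP raised by EC80 TSH (4 nM final) was read by HTRF, with lysate cAMP competing against cAMP-d2 for cryptate antibody after 30 min at room temperature. The cells were transfected HEK293 held in phosphodiesterase inhibitor RO 20-1724 at 70 uM.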

Assay [2] has as its target D(1A) dopamine receptor (Homo sapiens) (UniProt P21728). The assay can be described thus: HTS Assay for Allosteric Agonists of the Human D1 Dopamine Receptor: Primary Screen for Agonists (AID 488981). Also: 0% is about no effect. Summed up: (§1)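 Calcium flux in an inducible, force-coupled HEK293 Trex D1 line (overnight at 30 C): agonist mode is the 180 s kinetic read after compound; potentiator mode is the following 180 s read after dopamine at EC20.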

Assay [3] shares this target. The assay can be described thus: HTS Assay for Allosteric Agonists of the Human D1 Dopamine Receptor: Primary Screen for Potentiators (AID 488982). Also: 0% is about no effect. The method in brief: as §1
Assay [4] shares this target. Description: HTS Assay for Allosteric Agonists of the Human D1 Dopamine Receptor: Primary Screen for Antagonists (AID 488983).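 Also: calcium flux response to an EC80 dopamine challenge measured with no-wash dye; % is scaled to controls: 0 for no effect and ±100 for the full control effect; nearly all actives have a fitted effect of over 65% in size.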 The method in brief: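 Cells are induced with tetracycline and incubated overnight at 30 C, then loaded with calcium dye for 30 to 90 minutes at room temperature. Compound addition is followed by a 180 s read, then an EC80 dopamine addition and another 180 s read.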

The nature of assay [5]: Validation screen for small molecules that induce genotoxicity in human embryonic kidney (HEK293T) cells expressing luciferase-tagged ELG1 (AID 493106). Also: 0% is about no effect. The method in brief:
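Luminescence from an ELG1-luciferase fusion serves as the read-out, rising when genetic stress elevates ELG1 protein. HEK293T reporter cells (2,000 per well) received 23 nL compound, incubated 16 hr at 37 °C, then ONE-Glo for 30 min at room temperature.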

Assay [6] has as its target Thyrotropin-releasing hormone receptor (Homo sapiens) (UniProt P34981). The assay can be described thus: qHTS for Small Molecule Agonists and Allosteric Enhancers of Human TRH Receptor: Validation Screen for Agonists (AID 493127;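 active = calcium activation more than 3 SD above the typical response in the agonist read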;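 also: intracellular calcium rise by fluo-8 fluorescence before TRH EC20 addition; 0% is about no effect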). The conditions noted are these: TRH receptor agonist cell assay; at 2 µM; stronger effect = higher value. The method in brief: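 Cells 2000/well, 10% FCS, 18 h 33.5C/5% CO2 → fluo-8 Ca dye, RT 30 min–1.5 h → FDSS baseline 10 × 1 s → compound added → 230 cycles (1 s/cycle) agonist mode. TRH controls.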
A general note: In qHTS, concentration-response curves come from the screen itself.

Assay [7] is described as follows: Nrf2 qHTS screen for inhibitors: Validation (AID 493153; active = well fitted inhibition curve with a large enough effect in the main read-out, with a control signal flat, not every such curve was filed as active). The settings on record: Potency: luciferase luminescence; viability change: measured here: cytotoxicity max response. The method in brief: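 Luminescence from an ARE-firefly luciferase reporter in A549 cells gives Nrf2 inhibition; an earlier CellTiter-Fluor fluorescent read flags cytotoxicity. Cells in 5% FBS OPTI-MEM received compound dilution series for 18-24 h at 37°C.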

For assay [8], the target named is Galactokinase (Homo sapiens) (UniProt P51570). The assay can be described thus: qHTS Validation Assay for Inhibitors of Human Galactokinase (GALK) (AID 493189). Also: 0% is about no effect. Summed up:
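Inhibition was measured as remaining ATP, detected by luciferase luminescence after a 1 h room-temperature reaction. Final conditions: 5 nM GALK, 100 uM galactose, 35 uM ATP, pH 8.0 HEPES buffer.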

Assay [9] in a line: Validation screen for small molecules that induce DNA re-replication in SW480 colon adenocarcinoma cells (AID 504364). Also: 0% is about no effect. The method in brief: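 250 cells/well; compound pinned in; 48 hr, 37 C, 5% CO2; Hoechst added, 40 min; nuclear fluorescence imaged, 405 ex / 500-530 em; re-replication scored as increase in high-intensity nuclei.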
The target of assay [10] is Peptidyl-prolyl cis-trans isomerase NIMA-interacting 1 (Homo sapiens) (UniProt Q13526). Description: qHTS Validation Assay to Find Inhibitors of Pin1 (AID 504536; active = well fitted inhibition curve with a large enough effect in the polarisation, with a control signal flat, not every such curve was filed as active; the % refers to the polarisation;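 also: 0% = full Pin1 enzyme wells and -100% = no-enzyme wells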). The method in brief:
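Fluorescence polarization competition: compounds (titration) displace HiFluor-488-labeled Pin1-1b peptide from Pin1 (0.3 uM final) in pH 7.5 HEPES buffer with DTT, 10 min at room temperature; %Activity normalized to no-enzyme wells, curves fitted.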

Assay [11] concerns the target Phosphoglycerate kinase, glycosomal (Trypanosoma brucei brucei) (UniProt P07378). The assay can be described thus: qHTS Validation Assay to Find Inhibitors of Phosphoglycerate Kinase (AID 504547).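 Also: control wells lack PGK and mark full inhibition.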 The method in brief:
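Inhibition of the enzyme is judged by a Kinase-Glo Plus luminescent signal following a one-hour incubation at room temperature. Because 1,3-BPG is unstable, it is made in situ by GAPDH at 100nM final; no-PGK wells define the baseline.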

For assay [12], the target named is phosphoglycerate mutase (Leishmania major) (UniProt Q4Q090). Description: qHTS Validation Assay to Find Inhibitors of Phosphoglycerate Mutase (AID 504548). Also: series mostly up to about 58 µM; % is scaled to controls: 0 for no effect and ±100 for the full control effect. The settings on record: Potency: inhibition qHTS. The method in brief: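 Luminescent end-point read-out via Kinase-GloPlus after a 10-minute development. Reaction: 1.25nM Leishmania major PGAM with substrate and compound, 45 minutes at room temperature in TEA buffer (pH 7.6) with MgCl2 and Tween-20.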

Assay [13] addresses Ubiquitin carboxyl-terminal hydrolase 1 (Homo sapiens) (UniProt O94782). The assay can be described thus: Inhibitors of USP1/UAF1: Pilot qHTS (AID 504865).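 Also: rhodamine fluorescence freed from ubiquitin-rhodamine substrate followed over time; top concentration of the series differs between compounds; % is scaled to controls: 0 for no effect and ±100 for the full control effect; nearly all actives have a fitted effect of over 35% in size.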 Summed up:
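Deubiquitinase activity followed as kinetic rhodamine fluorescence release from 150 nM Ub-Rho. 1 nM USP1/UAF1 with compound, after 15 min room-temperature preincubation, in HEPES pH 7.8 buffer containing TCEP, EDTA, BSA and Tween-20.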

A short description of assay [14]: qHTS for Inhibitors of ATXN expression: Validation of Cytotoxic Assay (AID 588349). Also: % is scaled to controls: 0 for no effect and ±100 for the full control effect. The method in brief:
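Read-out: ATP-based luminescence (CellTiter Glo) reflecting viability of HEK293 cells after 72 hr incubation at 37 degrees C with a concentration series of each compound.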

Assay [15] in a line: qHTS for Inhibitors of ATXN expression: Validation (AID 588378). Also: nearly all actives have a fitted effect of over 75% in size. Also: potency is read from the fitted curve at half-maximal effect. The method in brief: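 Luciferase luminescence (Bright-Glo) from an ATXN2-FFLuc HEK293 line after 24 h compound exposure at 37 °C, preceded by a CellTiter-Fluor fluorescence viability read. Serial dilutions of a reference ATXN2 inhibitor and a luciferase inhibitor served as controls.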
Assay [16] concerns the target ATPase family AAA domain-containing protein 5 (Homo sapiens) (UniProt Q96QE3). Description: Validation screen for small molecules that inhibit ELG1-dependent DNA repair in human embryonic kidney (HEK293T) cells expressing luciferase-tagged ELG1 (AID 493107).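 Also: cells co-treated with the DNA-damaging agent 5-fluorouridine alongside compound; series mostly up to about 46 µM; % is scaled to controls: 0 for no effect and ±100 for the full control effect; inhibitors lower the ELG1-luciferase luminescence signal; nearly all actives have a fitted effect of over 70% in size.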 Summed up: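 Luminescence from ONE-Glo, developed 30 min at room temperature, served as read-out of ELG1-luciferase levels. Beforehand, reporter HEK293T cells received 5-fluorouridine plus test compound for 16 hr at 37 °C.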

The nature of assay [17]: qHTS for Inhibitors of Cell Surface uPA Generation: Validation Assay (AID 493164). Also: 0% is about no effect. Summed up:
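RAW 264.7 cells (4000/well) were plated overnight, then exposed for 18 h at 37 C, 5% CO2 to compounds in a 7-point 1:5 titration (2.45 nM–38.3 uM final). Intracellular ATP was read by ATP-Lite luminescence.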

Inconclusive results are not listed. Active and inactive are the calls of the source. Unless noted, calls follow the shape of the dose curve; as a rule, active = well fitted curve in the direction sought with a large enough effect; inconclusive = small, poorly fitted or top-dose-only effect, or another doubt; inactive = no such curve, though single readings can be large; an effect the other way counts as inactive or inconclusive.

Chain of Phosphoglycerate kinase, glycosomal (Trypanosoma brucei brucei) (P07378 whole entry, looked up): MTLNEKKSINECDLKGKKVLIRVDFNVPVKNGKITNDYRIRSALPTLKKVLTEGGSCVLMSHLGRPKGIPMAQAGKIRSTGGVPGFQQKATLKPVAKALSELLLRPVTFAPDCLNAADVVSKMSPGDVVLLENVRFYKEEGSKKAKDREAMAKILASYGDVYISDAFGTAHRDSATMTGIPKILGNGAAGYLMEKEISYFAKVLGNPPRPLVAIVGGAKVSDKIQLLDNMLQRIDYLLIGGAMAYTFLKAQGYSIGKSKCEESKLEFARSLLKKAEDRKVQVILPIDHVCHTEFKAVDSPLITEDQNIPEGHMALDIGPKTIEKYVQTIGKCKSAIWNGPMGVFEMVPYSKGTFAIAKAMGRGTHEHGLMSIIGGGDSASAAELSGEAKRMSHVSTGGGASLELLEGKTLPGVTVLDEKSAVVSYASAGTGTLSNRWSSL
Chain of Ubiquitin carboxyl-terminal hydrolase 1 (Homo sapiens) (O94782 whole entry, looked up): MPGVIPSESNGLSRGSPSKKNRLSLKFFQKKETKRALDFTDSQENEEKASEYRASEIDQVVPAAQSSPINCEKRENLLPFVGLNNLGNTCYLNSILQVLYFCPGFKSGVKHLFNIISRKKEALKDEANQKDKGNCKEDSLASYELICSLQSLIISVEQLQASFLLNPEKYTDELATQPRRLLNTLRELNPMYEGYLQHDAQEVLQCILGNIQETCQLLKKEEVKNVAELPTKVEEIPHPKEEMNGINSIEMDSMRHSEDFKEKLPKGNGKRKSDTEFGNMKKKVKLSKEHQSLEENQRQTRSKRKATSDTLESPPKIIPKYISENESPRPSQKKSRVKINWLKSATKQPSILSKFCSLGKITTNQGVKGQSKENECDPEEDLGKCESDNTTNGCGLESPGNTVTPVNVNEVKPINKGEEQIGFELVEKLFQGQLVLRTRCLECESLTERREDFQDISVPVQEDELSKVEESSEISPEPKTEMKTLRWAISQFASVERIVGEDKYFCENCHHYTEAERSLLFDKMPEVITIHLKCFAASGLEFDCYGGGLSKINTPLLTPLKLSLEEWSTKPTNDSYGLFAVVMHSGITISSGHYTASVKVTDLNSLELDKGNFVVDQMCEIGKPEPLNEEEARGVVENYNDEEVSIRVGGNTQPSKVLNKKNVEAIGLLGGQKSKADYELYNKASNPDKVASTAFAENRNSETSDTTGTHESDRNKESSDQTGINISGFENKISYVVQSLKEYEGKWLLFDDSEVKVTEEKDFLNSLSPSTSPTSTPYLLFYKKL
Chain of D(1A) dopamine receptor (Homo sapiens) (P21728 whole entry, looked up): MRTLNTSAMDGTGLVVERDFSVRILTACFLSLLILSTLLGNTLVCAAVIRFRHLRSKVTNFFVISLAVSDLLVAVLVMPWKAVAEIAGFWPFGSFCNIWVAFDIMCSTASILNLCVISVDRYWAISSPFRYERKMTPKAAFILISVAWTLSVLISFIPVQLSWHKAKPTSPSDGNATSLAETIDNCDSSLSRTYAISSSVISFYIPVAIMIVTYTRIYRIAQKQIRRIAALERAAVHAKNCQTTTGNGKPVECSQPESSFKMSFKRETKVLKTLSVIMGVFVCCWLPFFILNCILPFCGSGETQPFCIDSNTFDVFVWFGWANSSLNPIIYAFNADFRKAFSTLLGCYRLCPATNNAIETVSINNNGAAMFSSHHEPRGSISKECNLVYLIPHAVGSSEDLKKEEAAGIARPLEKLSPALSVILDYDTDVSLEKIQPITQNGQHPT
Chain of phosphoglycerate mutase (Leishmania major) (Q4Q090 1-553): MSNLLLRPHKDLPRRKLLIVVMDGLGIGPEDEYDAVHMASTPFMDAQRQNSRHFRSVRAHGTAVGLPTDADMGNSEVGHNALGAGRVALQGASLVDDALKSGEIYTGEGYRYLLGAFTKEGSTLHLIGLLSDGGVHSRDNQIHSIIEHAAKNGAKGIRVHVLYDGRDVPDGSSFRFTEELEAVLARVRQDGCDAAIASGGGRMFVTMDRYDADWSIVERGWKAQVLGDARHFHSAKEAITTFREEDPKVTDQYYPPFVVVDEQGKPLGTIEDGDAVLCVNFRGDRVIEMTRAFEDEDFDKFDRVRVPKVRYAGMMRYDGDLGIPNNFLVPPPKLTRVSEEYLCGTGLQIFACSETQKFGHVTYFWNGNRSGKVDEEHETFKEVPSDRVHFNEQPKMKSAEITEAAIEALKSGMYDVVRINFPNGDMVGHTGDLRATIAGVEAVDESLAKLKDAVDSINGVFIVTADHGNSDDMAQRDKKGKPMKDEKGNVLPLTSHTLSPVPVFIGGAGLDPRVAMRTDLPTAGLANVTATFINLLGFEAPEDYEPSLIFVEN
Chain of Peptidyl-prolyl cis-trans isomerase NIMA-interacting 1 (Homo sapiens) (Q13526 whole entry, looked up): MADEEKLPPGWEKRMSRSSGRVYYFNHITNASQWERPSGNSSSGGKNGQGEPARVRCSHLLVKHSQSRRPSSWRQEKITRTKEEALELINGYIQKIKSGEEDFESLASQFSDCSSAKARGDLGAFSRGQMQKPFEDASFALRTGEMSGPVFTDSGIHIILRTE
Chain of Thyrotropin receptor (Homo sapiens) (P16473 whole entry, looked up): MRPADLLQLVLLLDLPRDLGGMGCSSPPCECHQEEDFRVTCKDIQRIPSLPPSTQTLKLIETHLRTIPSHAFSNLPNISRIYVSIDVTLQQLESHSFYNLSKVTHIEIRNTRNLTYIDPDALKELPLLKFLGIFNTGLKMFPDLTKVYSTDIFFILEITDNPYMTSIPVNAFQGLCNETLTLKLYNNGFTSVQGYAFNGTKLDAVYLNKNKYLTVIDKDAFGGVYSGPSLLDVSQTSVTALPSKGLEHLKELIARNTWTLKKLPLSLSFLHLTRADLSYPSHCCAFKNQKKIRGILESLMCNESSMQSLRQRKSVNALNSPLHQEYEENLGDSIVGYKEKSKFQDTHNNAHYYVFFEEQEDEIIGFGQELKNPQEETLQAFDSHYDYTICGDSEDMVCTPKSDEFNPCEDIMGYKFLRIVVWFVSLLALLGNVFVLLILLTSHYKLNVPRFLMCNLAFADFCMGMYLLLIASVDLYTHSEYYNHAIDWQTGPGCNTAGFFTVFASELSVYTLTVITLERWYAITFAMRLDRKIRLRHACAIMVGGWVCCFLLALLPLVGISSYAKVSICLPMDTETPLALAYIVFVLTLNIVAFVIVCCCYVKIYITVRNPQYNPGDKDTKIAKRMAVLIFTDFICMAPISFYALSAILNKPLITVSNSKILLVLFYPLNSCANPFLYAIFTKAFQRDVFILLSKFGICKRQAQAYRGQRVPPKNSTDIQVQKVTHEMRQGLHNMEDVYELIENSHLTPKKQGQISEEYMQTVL
Chain of Galactokinase (Homo sapiens) (P51570 whole entry, looked up): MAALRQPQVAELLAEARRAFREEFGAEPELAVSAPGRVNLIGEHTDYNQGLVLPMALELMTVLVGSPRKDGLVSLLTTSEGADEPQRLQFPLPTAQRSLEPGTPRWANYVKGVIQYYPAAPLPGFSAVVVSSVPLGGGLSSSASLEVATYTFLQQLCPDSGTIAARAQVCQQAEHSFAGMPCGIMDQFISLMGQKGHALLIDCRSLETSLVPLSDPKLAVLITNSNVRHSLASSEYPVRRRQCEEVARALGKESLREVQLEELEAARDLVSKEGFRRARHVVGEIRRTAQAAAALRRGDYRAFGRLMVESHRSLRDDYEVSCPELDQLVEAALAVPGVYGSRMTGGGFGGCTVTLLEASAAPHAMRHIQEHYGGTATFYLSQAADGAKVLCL
Chain of Thyrotropin-releasing hormone receptor (Homo sapiens) (P34981 whole entry, looked up): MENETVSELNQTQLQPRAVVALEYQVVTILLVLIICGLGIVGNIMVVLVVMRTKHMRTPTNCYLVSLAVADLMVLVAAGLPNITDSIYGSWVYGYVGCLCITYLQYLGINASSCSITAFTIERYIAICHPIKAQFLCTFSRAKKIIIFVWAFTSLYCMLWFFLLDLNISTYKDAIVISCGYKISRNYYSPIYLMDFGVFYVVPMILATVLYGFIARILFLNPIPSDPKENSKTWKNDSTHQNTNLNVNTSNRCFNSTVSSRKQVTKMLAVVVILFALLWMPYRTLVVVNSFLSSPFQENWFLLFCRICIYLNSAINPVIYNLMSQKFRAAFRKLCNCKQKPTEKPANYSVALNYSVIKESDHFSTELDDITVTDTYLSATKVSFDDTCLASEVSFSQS

For the compound `N[C@@H](CS(=O)O)C(=O)O`, in [1], the outcome was inactive. Further, the Potency result in assay [2], in assay [3], in assay [4], in assay [5], in assay [7] and in assay [8] was “inactive” throughout. The Potency entry in assay [9], in assay [10], in assay [11], in assay [12], in assay [13] and in [14] was “inactive” throughout. Further, the Potency result in [15] was “inactive”. Besides, the activation in [6] is 0.688% (inactive). In addition, the viability change in assay [7] was -0.201%.

As to `CC(C)[C@@H]1CC[C@@H](C)C[C@@H]1P(=O)(c1ccccc1)c1ccccc1`, the Potency result in [2], in [3], in assay [4], in [5], in assay [16] and in assay [7] was “inactive” throughout. Moreover, the Potency result in [10], in assay [11], in [12], in assay [13], in assay [14] and in assay [15] was “inactive” each time. Also, the viability change in [7] is -1.08%. Moreover, the call in assay [17] was inactive.

For `CN1CCCC1CCOC(C)(c1ccccc1)c1ccc(Cl)cc1` (stereo not drawn), the compound was called inactive in assay [1] and in assay [17]. For the same compound, the Potency result in assay [2], in assay [5], in assay [7], in assay [8], in [9] and in [10] was “inactive” throughout. Also, the Potency entry in [12] and in [13] was “inactive” in each case. The activation in assay [6] is 1.88% (inactive). Also, the viability change in [7] is -0.239%. Moreover, the Potency in assay [15] is 12.6 µM (active).

For `CCCCCCCCCC(=O)NC(CN1CCOCC1)[C@H](O)c1ccccc1` (stereo partly drawn), the compound was called inactive in assay [1] and in assay [17]. The Potency entry in assay [3], in assay [4], in assay [5], in assay [16], in assay [7] and in assay [8] was “inactive” in each case. Also, the Potency entry in assay [9], in [10], in assay [11], in assay [12] and in [13] was “inactive” throughout. In addition, in [6], the activation was 0.812% (inactive). Further, the viability change in assay [7] is -4.61%.

Take `CCCn1c(=O)c(C)cn2nc(N)nc12`: the Potency result in [2], in [3], in assay [4], in assay [5], in assay [16] and in [7] was “inactive” each time. In addition, the Potency result in assay [10], in assay [11], in assay [12], in assay [13] and in assay [15] was “inactive” each time. In addition, in assay [7], the viability change is -13%. In assay [17], the call was inactive.

As to `O=C(O)c1ccccc1Nc1cccc(OCc2ccc3ccccc3n2)c1`, the result in assay [1] and in assay [17] was inactive. The Potency result in [2], in assay [3], in assay [5], in assay [16], in assay [7] and in assay [8] was “inactive” in each case. Further, the Potency entry in assay [9], in assay [10], in assay [11], in assay [14] and in [15] was “inactive” in each case. Moreover, the activation in assay [6] was -5.56% (inactive). Further, the viability change in assay [7] is -13.9%.

With `Oc1ccc(/C=C/c2ccc(/C=C/c3ccc(O)cc3)c(Br)c2)cc1`, the Potency result in assay [2], in assay [3], in assay [4], in assay [5], in assay [16] and in [7] was “inactive” each time. Further, the Potency result in assay [10], in assay [11], in [12] and in assay [13] was “inactive” in each case. The viability change in [7] was 2.12%. Moreover, the call in assay [17] was inactive.
